Reference: PubChem BioAssay AID1159580 (chemical genetic matrix, 2015)
Several values for one entry are separate records, joined by “and”; a condition that tells them apart may be missing. Equal values may be shown once. The whole screen tested about 5,500 compounds, of which about 2,000 (36%) were called active. Roughly 18% stayed inconclusive and do not appear here. Cut-off read from the data, not from the text of the source: active = normalized growth mostly below about 0.91 (no sharp cut-off); inconclusive = no clear call, values can overlap the other calls; inactive = mostly above about 0.92. Some of the results follow.

Experiment: chemical genetic growth profiling, strain panel (AID 1159580);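 note: tested at 20 µM; growth read once vehicle control cultures reached saturation at 30 °C; 1 = growth at the plate median or of vehicle wells; lower values mean less growth of the strain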
Conditions: S. cerevisiae deletion strains, growth OD

Measured: normalized growth

Nc1ccc(S(=O)(=O)Nc2ncccn2)cc1
inactive: locus YAL013W, strain DEP1, active compounds read low 0.982 | locus YAL021C, strain ccr4, active compounds read low 0.968 | locus YAL026C, strain drs2, active compounds read low 0.986 | locus YAL030W, strain snc1, active compounds read low 0.994 | locus YBL061C, strain skt5, active compounds read low 0.985 | locus YBR009C, strain hhf1, active compounds read low 0.986 | locus YBR021W, strain FUR4, active compounds read low 0.992 | locus YBR023C, strain chs3, active compounds read low 0.993 | locus YBR171W, strain sec66, active compounds read low 0.973 | locus YBR229C, strain ROT2, active compounds read low 0.96 | locus YBR231C, strain swc5, active compounds read low 1.02 | locus YBR279W, strain paf1, active compounds read low 0.995 | locus YCL011C, strain gbp2, active compounds read low 0.957 | locus YCL016C, strain dcc1, active compounds read low 1.01 | locus YCL029C, strain bik1, active compounds read low 0.991 | locus YCL069W, strain vba3, active compounds read low 0.954 | locus YCR088W, strain abp1, active compounds read low 0.976 | locus YDL005C, strain med2, active compounds read low 0.985 | locus YDL035C, strain GPR1, active compounds read low 0.979 | locus YDL040C, strain nat1, active compounds read low 0.971 | locus YDL074C, strain BRE1, active compounds read low 0.969 | locus YDL101C, strain DUN1, active compounds read low 0.981 | locus YDL134C, strain PPH21, active compounds read low 0.999 | locus YDL185W, strain tfp1, active compounds read low 0.988 | locus YDL192W, strain arf1, active compounds read low 1 | locus YDR001C, strain nth1, active compounds read low 0.965 | locus YDR069C, strain doa4, active compounds read low 0.97 | locus YDR101C, strain arx1, active compounds read low 1.01 | locus YDR137W, strain rgp1, active compounds read low 0.964 | locus YDR150W, strain NUM1, active compounds read low 0.985 | locus YDR159W, strain sac3, active compounds read low 0.955 | locus YDR162C, strain NBP2, active compounds read low 0.996 | locus YDR195W, strain ref2 0.956 | locus YDR297W, strain sur2, active compounds read low 0.975 | locus YDR318W, strain mcm21, active compounds read low 1 | locus YDR334W, strain swr1, active compounds read low 0.935 | locus YDR335W, strain msn5, active compounds read low 0.988 | locus YDR388W, active compounds read low 0.994 | locus YDR392W, strain spt3, active compounds read low 1 | locus YDR502C, strain sam2, active compounds read low 1.01 | locus YEL003W, strain gim4, active compounds read low 0.991 | locus YEL037C, strain rad23, active compounds read low 0.967 | locus YEL061C, strain CIN8 (second series), active compounds read low 0.967 | locus YEL061C, strain CIN8, active compounds read low 0.988 | locus YER015W, strain faa2, active compounds read low 0.994 | locus YER016W, strain bim1, active compounds read low 0.968 | locus YER110C, active compounds read low 0.968 | locus YER111C, strain swi4, active compounds read low 1 | locus YER155C, strain BEM2 (second series), active compounds read low 0.989 | locus YER155C, strain BEM2, active compounds read low 0.991 | locus YER167W, strain BCK2, active compounds read low 0.99 | locus YFR010W, strain ubp6, active compounds read low 0.941 | locus YGL078C, strain dbp3, active compounds read low 1 | locus YGL086W, strain mad1, active compounds read low 0.997 | locus YGL167C, strain pmr1, active compounds read low 0.976 | locus YGL173C, strain kem1, active compounds read low 0.994 | locus YGL227W, strain vid30, active compounds read low 0.995 | locus YGL240W, strain doc1, active compounds read low 0.986 | locus YGL248W, strain PDE1, active compounds read low 0.978 | locus YGL253W, strain hxk2, active compounds read low 0.923 | locus YGR078C, strain PAC10, active compounds read low 0.986 | locus YGR135W, strain pre9, active compounds read low 0.997 | locus YGR252W, strain gcn5, active compounds read low 0.957 | locus YHR013C, strain ard1, active compounds read low 0.984 | locus YHR027C, strain rpn1, active compounds read low 0.988 | locus YHR030C, strain SLT2, active compounds read low 0.999 and 0.97 | locus YHR079C, strain IRE1 (second series), active compounds read low 1 | locus YHR079C, strain IRE1, active compounds read low 0.979 | locus YHR094C, strain hxt1, active compounds read low 0.994 | locus YHR129C, strain ARP1, active compounds read low 0.987 | locus YHR142W, strain chs7, active compounds read low 0.984 | locus YHR200W, strain rpn10, active compounds read low 0.992 | locus YIL066C, strain RNR3, active compounds read low 0.984 | locus YIL073C, strain SPO22, active compounds read low 1.02 | locus YIL125W, strain kgd1, active compounds read low 0.995 | locus YIR030C, strain dcg1, active compounds read low 0.997 | locus YJL092W, strain hpr5, active compounds read low 0.974 | locus YJL095W, strain BCK1 (second series), active compounds read low 0.995 | locus YJL095W, strain BCK1, active compounds read low 0.994 and 0.979 | locus YJL115W, strain asf1, active compounds read low 0.97 | locus YJL129C, strain trk1, active compounds read low 0.984 | locus YJL134W, strain LCB3, active compounds read low 0.993 | locus YJL154C, strain vps35, active compounds read low 0.969 | locus YJL164C, strain tpk1, active compounds read low 0.992 | locus YJL166W, strain qcr8, active compounds read low 0.936 | locus YJL168C, strain set2, active compounds read low 0.992 | locus YJL187C, strain SWE1 (second series), active compounds read low 0.986 | locus YJL187C, strain SWE1, active compounds read low 0.974 | locus YJR043C, strain POL32, active compounds read low 1.01
